Records with an inconclusive call do not appear. Calls of active or inactive are those of the source. The calls were made as follows, unless noted: active = hit-call score of the fitted dose curve at least 0.9, where 1 is the maximum; inconclusive = response in the unintended direction; inactive = score below 0.9.
How the values were obtained:
[1] = read-out: ABC Transporter (ABCB11), ABCB11 (gene 8647); test: CLD_ABCB11_6hr: CellzDirect (CLD) Gene Expression Assay for ABC Transporter (ABCB11) at 6 hours (AID 2283675);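 also: hits raise ABCB11 mRNA level so AC50 marks induction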
Summary of the method: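 Human primary hepatocytes (two donor preparations) given fresh chemical daily at multiple concentrations, vehicle 0.2% DMSO. ABCB11 mRNA induction measured 6 h after dosing by qNPA chemiluminescence versus DMSO; cytotoxicity annotated from morphology.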

[2] = read-out: Cytochrome P450 2B6 (Homo sapiens) (UniProt P20813); test: CLD_CYP2B6_6hr: CellzDirect (CLD) Gene Expression Assay for xenobiotic metabolism (CYP2B6) at 6 hours (AID 2283677);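 also: actives raise CYP2B6 transcript above DMSO baseline so AC50 marks an inducer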
Summary of the method: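 Primary human hepatocytes dosed with chemicals at multiple concentrations, vehicle 0.2% DMSO; CYP2B6 mRNA induction measured 6 h after dosing by quantitative nuclease protection assay with chemiluminescence, gain of signal fitted relative to DMSO.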

[3] = read-out: Cytochrome P450 2C19 (Homo sapiens) (UniProt P33261); test: CLD_CYP2C19_6hr: CellzDirect (CLD) Gene Expression Assay for xenobiotic metabolism (CYP2C19) at 6 hours (AID 2283678)
Summary of the method: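 Primary human hepatocytes from two donor preparations were dosed daily, with 0.2% DMSO as vehicle, and harvested 6 h after dosing. CYP2C19 mRNA induction was measured by qNPA chemiluminescence and fitted as gain of signal against DMSO.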

[4] = CCTE_Padilla_ZF_144hpf_TERATOSCORE: (Legacy) CCTE's 144 Hour Post-fertilization zebrafish Assay Teratoscore, Padilla Lab (AID 2283679; active = hit-call score of the fitted dose curve at least 0.9, where 1 is the maximum; inactive = score below 0.9;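 as to AC50: zebrafish embryos with chorions exposed by immersion from 6-8 hpf to 5 dpf with daily renewal; teratogenicity score from eye scoring of death hatching and malformations at 144 hpf; higher score means more developmental defects relative to DMSO baseline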)
Summary of the method: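 Larvae scored by eye at 144 hpf for death, hatching and malformations after a day in clean Hanks'. Before that, daily-renewed exposure at 80 uM (0.4% DMSO, 26C) from roughly 6-8 hpf through 5 dpf, 4 embryos per chemical.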

[5] = read-out: Glyceraldehyde-3-phosphate dehydrogenase (Homo sapiens) (UniProt P04406); test: CLD_GAPDH_6hr: CellzDirect (CLD) Gene Expression Assay for Baseline Control (Glyceraldehyde 3-phosphate dehydrogenase) at 6 hours (AID 2283681);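 also: active means increased signal relative to DMSO vehicle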
Summary of the method: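 Primary human hepatocytes from two donor preparations, dosed at multiple concentrations with 0.2% DMSO vehicle; GAPDH mRNA measured 6 h after dosing by chemiluminescent quantitative nuclease protection assay (qNPA) on denatured lysates. Serves as background control; cytotoxicity annotated by morphology.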

[6] = read-out: xenobiotic metabolism (CYP1A2), CYP1A2 (gene 1544); test: CLD_CYP1A2_24hr: CellzDirect (CLD) Gene Expression Assay for xenobiotic metabolism (CYP1A2) at 24 hours (AID 2283683)
Summary of the method: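 Primary human hepatocytes from two donor preparations dosed daily with multiple concentrations of chemical, 0.2% DMSO vehicle. CYP1A2 mRNA at 24 h quantified by qNPA chemiluminescence; gain of signal analyzed relative to DMSO. Cytotoxicity flagged by phase-contrast morphology.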

[7] = read-out: Broad substrate specificity ATP-binding cassette transporter ABCG2 (Homo sapiens) (UniProt Q9UNQ0); test: CLD_ABCG2_24hr: CellzDirect (CLD) Gene Expression Assay for ABC Transporter (ABCG2) at 24 hours (AID 2283685)
Summary of the method: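 Primary human hepatocytes were dosed daily with ToxCast chemicals at multiple concentrations (vehicle 0.2% DMSO). ABCG2 mRNA was measured at 24 h by qNPA chemiluminescence; induction was scored as gain of signal versus DMSO.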

[8] = read-out: Cytochrome P450 2B6 (Homo sapiens) (UniProt P20813); test: CLD_CYP2B6_24hr: CellzDirect (CLD) Gene Expression Assay for xenobiotic metabolism (CYP2B6) at 24 hours (AID 2283686)
Summary of the method: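 Primary human hepatocytes dosed daily for two days with fresh solutions, harvested at 24 hours; mRNA induction quantified by qNPA chemiluminescence, gain of signal vs 0.2% DMSO vehicle. Cytotoxicity annotated from phase-contrast morphology.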

[9] = read-out: Cytochrome P450 2C9 (Homo sapiens) (UniProt P11712); test: CLD_CYP2C9_24hr: CellzDirect (CLD) Gene Expression Assay for xenobiotic metabolism (CYP2C9) at 24 hours (AID 2283688);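 as to AC50: potency for induction meaning a rise in CYP2C9 mRNA over DMSO vehicle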
Summary of the method: (§1)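 Primary human hepatocytes from two donor preparations, dosed daily for two days at multiple concentrations; vehicle 0.2% DMSO. CYP2C9 mRNA induction at 24 h measured by qNPA chemiluminescence relative to DMSO; cytotoxicity annotated from morphology.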

[10] = read-out: organic anion transporter (SLCO1B1), SLCO1B1 (gene 10599); test: CLD_SLCO1B1_24hr: CellzDirect (CLD) Gene Expression Assay for organic anion transporter (SLCO1B1) at 24 hours (AID 2283690)
Summary of the method: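 Primary human hepatocytes (two donor preparations) dosed daily for two days with chemicals at multiple concentrations, 0.2% DMSO vehicle. SLCO1B1 mRNA at 24 h measured by qNPA chemiluminescence; induction fitted relative to DMSO.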

[11] = CLD_ACTIN_6hr: CellzDirect (CLD) Gene Expression Assay for Baseline Control (Actin) at 6 hours (AID 2283676);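 also: active means increased actin mRNA relative to DMSO vehicle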
Summary of the method: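 Primary human hepatocytes dosed with fresh chemical solutions (vehicle 0.2% DMSO), harvested at 6 h. Actin mRNA quantified by quantitative nuclease protection assay with chemiluminescent read-out, as background control relative to DMSO.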

[12] = read-out: alkyl and aryl transferase (GSTA2), GSTA2 (gene 2939); test: CLD_GSTA2_24hr: CellzDirect (CLD) Gene Expression Assay for alkyl and aryl transferase (GSTA2) at 24 hours (AID 2283693)
Summary of the method: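 Primary human hepatocytes (two donor preparations) dosed daily for two days with chemicals at multiple concentrations (vehicle 0.2% DMSO); GSTA2 mRNA at 24 h measured by qNPA chemiluminescence, gain-of-signal versus DMSO.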

[13] = read-out: HMG-CoA synthase (HMGCS2), HMGCS2 (gene 3158); test: CLD_HMGCS2_6hr: CellzDirect (CLD) Gene Expression Assay for HMG-CoA synthase (HMGCS2) at 6 hours (AID 2283682);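 also: actives raise HMGCS2 transcript above the 0.2% DMSO vehicle baseline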
Summary of the method: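 Primary human hepatocytes dosed daily with fresh chemical, 0.2% DMSO vehicle; HMGCS2 mRNA measured at 6 h by qNPA chemiluminescence. Gain of signal fitted against DMSO; cytotoxicity flagged from phase-contrast morphology.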

[14] = read-out: Cytochrome P450 3A4 (Homo sapiens) (UniProt P08684); test: CLD_CYP3A4_24hr: CellzDirect (CLD) Gene Expression Assay for xenobiotic metabolism (CYP3A4) at 24 hours (AID 2283689)
Summary of the method: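 Primary human hepatocytes from two donors dosed daily with fresh compound for two days, 0.2% DMSO vehicle. CYP3A4 mRNA at 24 hr by qNPA chemiluminescence; gain-of-signal fit versus DMSO, cytotoxicity flagged by morphology.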

[15] = read-out: ABC Transporter (ABCB1), ABCB1 (gene 5243); test: CLD_ABCB1_48hr: CellzDirect (CLD) Gene Expression Assay for ABC Transporter (ABCB1) at 48 hours (AID 2283695)
Summary of the method: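 Primary human hepatocytes from two donor preparations dosed daily on two consecutive days with 0.2% DMSO vehicle. Harvest at 48 h. ABCB1 mRNA quantified by qNPA with chemiluminescence and fitted for gain of signal versus DMSO.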

[16] = read-out: HMG-CoA synthase (HMGCS2), HMGCS2 (gene 3158); test: CLD_HMGCS2_24hr: CellzDirect (CLD) Gene Expression Assay for HMG-CoA synthase (HMGCS2) at 24 hours (AID 2283691)
Summary of the method: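 Primary human hepatocytes from two donor preparations, dosed daily with fresh solutions; vehicle 0.2% DMSO, 24 h harvest. HMGCS2 mRNA quantified by qNPA with S1 nuclease digestion and chemiluminescence; gain fitted versus DMSO, cytotoxicity annotated by morphology.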

[17] = read-out: ABC Transporter (ABCB1), ABCB1 (gene 5243); test: CLD_ABCB1_24hr: CellzDirect (CLD) Gene Expression Assay for ABC Transporter (ABCB1) at 24 hours (AID 2283684)
Summary of the method: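 Primary human hepatocytes, two donor preparations, dosed daily with fresh solutions; vehicle 0.2% DMSO; harvested at 24 h. ABCB1 mRNA measured by quantitative nuclease protection assay (chemiluminescence); morphology-based cytotoxicity annotated.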

[18] = read-out: xenobiotic metabolism (CYP2C9), CYP2C9 (gene 1559); test: CLD_CYP2C9_24hr: CellzDirect (CLD) Gene Expression Assay for xenobiotic metabolism (CYP1A2) at 24 hours (AID 2283688);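 as to AC50: potency for induction meaning a rise in CYP2C9 mRNA over DMSO vehicle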
Summary of the method: as §1

Measured: AC50

Cytochrome P450 2C19 (Homo sapiens), sequence (P33261 whole entry, looked up): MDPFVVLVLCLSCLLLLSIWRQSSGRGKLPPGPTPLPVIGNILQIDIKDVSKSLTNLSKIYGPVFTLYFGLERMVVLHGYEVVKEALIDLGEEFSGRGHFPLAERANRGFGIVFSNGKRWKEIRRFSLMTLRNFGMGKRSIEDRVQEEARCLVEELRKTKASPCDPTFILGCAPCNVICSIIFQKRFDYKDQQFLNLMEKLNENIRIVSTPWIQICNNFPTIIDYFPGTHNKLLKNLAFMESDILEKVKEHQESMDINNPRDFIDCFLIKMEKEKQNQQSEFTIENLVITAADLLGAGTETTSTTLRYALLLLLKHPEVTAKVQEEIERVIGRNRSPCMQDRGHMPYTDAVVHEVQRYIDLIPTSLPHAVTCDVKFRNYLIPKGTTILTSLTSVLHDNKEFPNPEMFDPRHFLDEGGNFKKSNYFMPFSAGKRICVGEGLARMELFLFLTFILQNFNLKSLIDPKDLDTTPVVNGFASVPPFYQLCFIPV
Glyceraldehyde-3-phosphate dehydrogenase (Homo sapiens), sequence (P04406 whole entry, looked up): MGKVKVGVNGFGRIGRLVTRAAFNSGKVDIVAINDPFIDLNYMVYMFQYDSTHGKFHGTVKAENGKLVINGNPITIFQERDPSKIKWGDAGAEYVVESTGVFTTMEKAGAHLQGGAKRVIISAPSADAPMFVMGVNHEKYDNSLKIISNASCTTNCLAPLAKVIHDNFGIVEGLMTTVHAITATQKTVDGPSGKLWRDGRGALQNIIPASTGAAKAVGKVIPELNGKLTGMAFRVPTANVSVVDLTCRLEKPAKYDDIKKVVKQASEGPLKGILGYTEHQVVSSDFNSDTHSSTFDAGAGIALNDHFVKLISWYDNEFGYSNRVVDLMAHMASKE
Broad substrate specificity ATP-binding cassette transporter ABCG2 (Homo sapiens), sequence (Q9UNQ0 whole entry, looked up): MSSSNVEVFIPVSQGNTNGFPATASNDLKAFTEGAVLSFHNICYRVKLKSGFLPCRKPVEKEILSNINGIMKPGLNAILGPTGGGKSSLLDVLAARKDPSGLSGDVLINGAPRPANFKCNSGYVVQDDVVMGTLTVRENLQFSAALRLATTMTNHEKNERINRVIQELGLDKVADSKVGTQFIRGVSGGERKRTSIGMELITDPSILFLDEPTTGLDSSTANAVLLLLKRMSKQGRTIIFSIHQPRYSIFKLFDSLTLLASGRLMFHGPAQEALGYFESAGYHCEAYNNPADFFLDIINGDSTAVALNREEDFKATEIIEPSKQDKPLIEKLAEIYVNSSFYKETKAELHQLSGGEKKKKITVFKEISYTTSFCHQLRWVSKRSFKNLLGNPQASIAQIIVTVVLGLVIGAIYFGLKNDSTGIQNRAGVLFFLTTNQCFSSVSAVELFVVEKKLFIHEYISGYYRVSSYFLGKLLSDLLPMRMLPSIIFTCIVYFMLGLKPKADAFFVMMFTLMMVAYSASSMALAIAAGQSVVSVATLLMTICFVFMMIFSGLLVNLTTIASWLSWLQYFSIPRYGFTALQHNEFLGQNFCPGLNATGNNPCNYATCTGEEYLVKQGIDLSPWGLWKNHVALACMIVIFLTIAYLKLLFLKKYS
Cytochrome P450 3A4 (Homo sapiens), sequence (P08684 whole entry, looked up): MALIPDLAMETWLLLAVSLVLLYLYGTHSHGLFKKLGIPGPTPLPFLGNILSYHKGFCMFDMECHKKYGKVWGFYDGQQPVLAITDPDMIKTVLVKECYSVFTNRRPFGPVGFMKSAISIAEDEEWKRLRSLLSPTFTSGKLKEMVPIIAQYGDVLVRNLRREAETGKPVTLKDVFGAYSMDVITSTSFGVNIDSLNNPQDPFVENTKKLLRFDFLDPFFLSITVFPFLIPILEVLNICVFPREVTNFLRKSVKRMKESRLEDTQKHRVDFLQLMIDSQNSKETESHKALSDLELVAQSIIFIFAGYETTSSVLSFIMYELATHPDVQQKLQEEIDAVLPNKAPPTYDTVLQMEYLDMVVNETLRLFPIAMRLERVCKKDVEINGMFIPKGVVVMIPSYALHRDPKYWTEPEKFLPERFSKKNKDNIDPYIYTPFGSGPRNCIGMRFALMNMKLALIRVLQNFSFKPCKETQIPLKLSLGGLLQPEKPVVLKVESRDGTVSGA

O=C(O)c1c(Cl)ccc2cc(Cl)cnc12
inactive: [1] | [2] | [3] | [4] | [5] | [6] | [7] | [8] | [9] | [10]

O=P(O)(O)CCCl
inactive: [1] | [11] | [4] | [5] | [6] | [8] | [12]

COc1ccc(-c2ccccc2)cc1NNC(=O)OC(C)C
active: [2] 6.49 µM | [4] 17.8 µM | [6] 0.255 µM | [8] 4.09 µM
inactive: [1] | [11] | [5] | [13] | [7] | [14] | [12] | [15]

COP(=O)(OC)O/C(C)=C/C(=O)N(C)C
not listed: [13] | [14] | [15] | [17] | [18]
inactive: all other assays above

O=C(Nc1ccccc1-c1ccc(Cl)cc1)c1cccnc1Cl
inactive: [1] | [11] | [3] | [13] | [15]
active: [2] 0.504 µM | [4] 3.12 µM | [6] 6.74 µM | [8] 0.427 µM

CS(=O)(=O)c1ccc(C(=O)C2C(=O)CCCC2=O)c([N+](=O)[O-])c1
active: [4] 14.4 µM | [18] 0.000305 µM
inactive: [1] | [11] | [5] | [6] | [17] | [8] | [16] | [12]

Clc1nc(Cl)nc(Nc2ccccc2Cl)n1
inactive: [1] | [11] | [2] | [5] | [6] | [8] | [10] | [12] | [15]
active: [4] 52 µM

CCOc1nc(F)cc2nc(S(=O)(=O)Nc3c(Cl)cccc3Cl)nn12
active: [2] 14.4 µM | [8] 6.27 µM
inactive: [1] | [3] | [4] | [13] | [6] | [7] | [9] | [16]

Nc1c(Cl)c(Cl)nc(C(=O)O)c1Cl
active: [6] 20 µM
not listed: [2] | [10] | [12] | [14] | [15] | [17] | [18]
inactive: all other assays above

Reference: PubChem BioAssay (EPA / NIEHS)
